E coli growth-1 = blocks Escherichia coli growth; OD600 absorbance (no concentration beside the values); OD600, 23 h; hits give low values; AID 1053175; 330,000 compounds, 0.21% hits;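 active = OD600 absorbance below the run mean of sample wells minus 3.6 SD, in any replicate, cut at about 0.56 in these data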
AddAB inh = less growth of phage-infected E. coli with AddAB | 330,000 compounds, 0.29% hits | E. coli expressing H. pylori AddAB, absorbance growth | inhibition, % at 11.9 µM; in the data active = inhibition above about 12%;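 note: 0% = vehicle wells of infected cells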
phage Ecoli inh = E. coli growth loss with phage present; growth absorbance; inhibition, % at 11.9 µM; 360,000 compounds, 0.26% hits; AID 651602; in the data active = inhibition above about 11%
E coli growth-2 = bacterial growth inhibition, counter-screen for AddAB inhibitors; E. coli V3065 growth, OD600 absorbance, 18 h; inhibition, % at 11.9 µM; 330,000 compounds, 0.27% hits;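 active = inhibition above the campaign's mean inhibition across all tested compounds plus 3 SD, cut at about 9.9% in these data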;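 note: uninfected addAB+ strain grown without phage in ampicillin broth; 0% = DMSO wells and 100% = ciprofloxacin 0.95 µg/ml wells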
Tat export inh = blocks Tat-dependent protein export in E. coli | E. coli MC4100 TorA-mCherry Tat export, fluorescence | 340,000 compounds, 0.036% hits | AID 488895 | inhibition, % at 10 µM;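 active = mean replicate inhibition at least 50% and at least half of replicates individually reaching 50%; inconclusive = only one of the two criteria met; inactive = neither criterion met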;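 note: exported cargo escapes ClpAP degradation while cytoplasmic cargo is degraded and loses fluorescence; 0% = median of neutral control wells and 100% = median of NaSCN control wells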
AI-2 QS modul = modulators of Vibrio harveyi AI-2 quorum sensing system. 300,000 compounds, 0.4% hits. AID 2094. Vibrio harveyi JMH597 AI-2 luminescence/OD600 ratio, 9 h; hits give low values; strain lacks LuxN and CqsS sensors; 0 = neutral-control median. activity change, % at 7.5 µM; in the data active = activity change below about -75%, passing the limit was not always enough; inconclusive = no clear call, values can overlap the other calls;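 note: luminescence divided by OD600 gain over 9 h not by final OD600 alone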
* hit, by the source's call; ? = inconclusive; / = no result shown. Only some compounds are listed: those with a hit (about 0.79% of all), similar ones and a draw of the others.

SMILES	E coli growth-1	AddAB inh	phage Ecoli inh	E coli growth-2	Tat export inh	AI-2 QS modul
CCCOc1ccc(-c2nc(=S)[nH][nH]2)cc1	0.7	2	2	-1	-5	-84*
CC(C)c1c(C(=O)N/N=C/c2ccc3c(c2)OCO3)nnn1-c1nonc1N	/	5	-2	-2	3	8
NC(=NCCCCCCN=C(N)N=C(N)Nc1ccc(Cl)cc1)N=C(N)Nc1ccc(Cl)cc1	0.062*	/	/	/	/	/
N#C/C(=C\c1ccc(Sc2ccccc2)o1)c1nc2ccccc2[nH]1	0.69	1	2	1	7	12
CC(C)N1CCc2c(sc(NC(=O)c3nc4ccccc4s3)c2C(N)=O)C1	0.69	-2	0	-2	-5	24
CCN(CC)S(=O)(=O)c1ccc(NC(=S)NC(=O)C2CCC2)cc1	0.74	/	-2	/	-3	11
Cc1ccn(CC(=O)N/N=C/c2cc([N+](=O)[O-])ccc2O)n1	/	0	2	2	-1	-169*
Cc1ccc(Nc2nc(N)c3ccccc3n2)cc1Cl	0.44*	3	1	1	-6	-18
O=C(Oc1ccc(Cl)c2cccnc12)c1cccc([N+](=O)[O-])c1	0.51*	3	0	-2	5	1
CCOC(=O)C1=CCC(c2cccc(C)c2)N(S(=O)(=O)c2ccc(C)cc2)C1C(=O)OCC (configuration not stated)	0.7	/	/	/	/	/
CC[n+]1ccc(/C=C/c2ccc(N(C)C)cc2)c2ccccc21	0.35*	/	-1	/	-300	/
O=C1NCCCC1C(=O)N1CCCCC1 (configuration not stated)	0.64	0	4	1	6	17
COC(=O)C1NC(C(NC(=O)COc2ccccc2)C(=O)NCc2ccc(OC)cc2)SC1(C)C (configuration not stated)	0.7	/	/	/	/	/
CCn1cc(C(=O)O)c(=O)c2cc(Br)ccc21	0.56*	0	0	0	-1	22
COc1cc(C(=O)N=c2sccn2C)c([N+](=O)[O-])cc1OC	0.68	/	3	/	-3	4
CCn1cc(C(=O)O)c(=O)c2cc3c(cc21)OCO3	/	97*	/	97*	/	12
Cc1cccc(OCC(=O)O/N=C(\N)c2ccccn2)c1C	0.68	2	1	0	2	-93*
O=C(O)c1ccc(N/N=C/c2ccc(-c3cccc(Cl)c3)o2)cc1	/	2	2	0	3	-94*
O=C(COc1ccccc1)NCC(=O)Nc1ccc(S(=O)(=O)NCc2ccco2)cc1	0.74	4	1	4	1	26
CC1CN(C(C)CO)C(=O)c2cc(NC(=O)c3ccncc3)ccc2OC1CN(C)C(=O)Nc1ccc(C(F)(F)F)cc1 (configuration not stated)	0.69	/	/	/	/	/
O=C(NNc1ccc(O)cc1)c1ccc(Br)cc1	0.44*	7	10	6	-1	11
COc1ccc(NC(=O)COC(=O)c2ccc([N+](=O)[O-])o2)cc1Cl	0.62	1	3	5	-6	-89*
COC(=S)Nc1cccc(C(F)(F)F)c1	0.67	0	5	-1	-3	13
COc1ccc2nc(C)cc(NN=Cc3ccccc3)c2c1	0.44*	/	/	/	/	/
CC1(c2ccc(OC(F)F)cc2)NC(=O)N(CC(=O)Nc2ccc3[nH]c(=O)[nH]c3c2)C1=O (configuration not stated)	0.72	0	3	1	-6	16
SMILES	E coli growth-1	AddAB inh	phage Ecoli inh	E coli growth-2	Tat export inh	AI-2 QS modul
O=C(O)c1ccc(N/N=C/c2ccc(-c3cc(Cl)ccc3Cl)o2)cc1	/	1	2	0	-2	-80*
C[C@@]12C(=O)Nc3cc(F)c(F)cc3C(=O)N1C1c3ccccc3OCC1C2c1ccccc1 (some centres not stated)	0.72	/	/	/	/	/
Cc1cc(C(=O)OCC(=O)Nc2ccc(F)cc2)c(C)o1	0.72	3	1	0	0	-82*
CC1CN(C(C)CO)C(=O)c2cccc(NC(=O)Nc3ccccc3)c2OC1CN(C)S(C)(=O)=O (configuration not stated)	0.68	/	/	/	/	/
Oc1c(Br)cc(Br)cc1CNc1cccc2cccnc12	0.64	-2	0	-4	-3	54
CN1CCN(C(c2cccs2)c2nnnn2Cc2ccc(F)cc2)CC1 (configuration not stated)	0.45*	1	1	-2	1	4
CC[C@H]1OC(=O)[C@H](C)[C@@H](O[C@H]2C[C@@](C)(OC)[C@@H](O)[C@H](C)O2)[C@H](C)[C@@H](O[C@@H]2O[C@H](C)C[C@H](N(C)C)[C@H]2O)[C@](C)(O)C[C@@H](C)C(=NOCOCCOC)[C@H](C)[C@@H](O)[C@]1(C)O	/	9	10	11*	3	-34
COc1cccc(OC)c1C1=CC(=O)CC(c2ccc3c(c2)OCO3)C1 (configuration not stated)	0.67	/	/	/	/	/
Cc1ccc(C(=O)NN=Cc2ccc([N+](=O)[O-])o2)cn1	0.44*	/	/	/	/	/
Cc1ccc(CNC(=O)/C=C/c2c(Cl)cccc2Cl)cc1	/	-2	5	-1	-8	25
CCOC(=O)N1CCN(Cc2cc(Cl)c3cccnc3c2O)CC1	0.59	4	3	-4	/	-78*
CCn1cc(C(=O)NC2CCCCC2C)c(=O)c2ccc(C)nc21 (configuration not stated)	0.059*	7	2	2	2	12
NCCCn1c(C(=O)c2cc(Cl)c(N)c(Cl)c2)c2ccc([N+](=O)[O-])cc2[n+]1[O-]	0.42*	15*	7	12*	9	13
O=C(O)COc1ccccc1C=NNC(=O)c1cc(-c2ccc(Cl)cc2)nc2ccccc12	0.7	/	/	/	/	/
CC(=NNC(=O)c1cc(-c2ccccn2)nc2ccccc12)c1cccc([N+](=O)[O-])c1	0.66	/	/	/	/	/
Oc1[nH]c2ccccc2c1N=Nc1ccccn1	/	/	1	/	7	/
S=C(NCCc1ccccc1)NC1CCCCCC1	0.65	2	2	3	-1	5
O=C1C2C(C=Cc3ccccc3)N3C(=O)CN(CCO)C(=O)[C@@]3(Cc3ccccc3)C2C(=O)N1c1ccccc1 (some centres not stated)	0.7	/	/	/	/	/
COC(=O)c1ccc(C(O)=C(C#N)c2nc3ccccc3s2)cc1	0.64	/	/	/	/	/
CCN1CCN(C(=O)N(c2ccccc2)c2ccccc2)CC1	0.69	-4	2	-2	1	8
CCCCCCCCCCCCCCCC[n+]1ccc(C=NO)cc1	0.4*	/	/	/	/	/
Nc1nc(Nc2ccccc2)nc2ccccc12	0.53*	1	2	-3	1	15
O=C(Cn1nc2ccccc2n1)N/N=C/c1cc([N+](=O)[O-])ccc1O	/	0	-1	-3	-7	-86*
Nc1nc(Nc2ccc(Cl)cc2)nc2ccccc12	0.35*	1	3	2	-8	23
C=CCN1C(=O)[C@@H]2Cc3c([nH]c4ccccc34)C(c3ccc(O)cc3)N2C1=S (some centres not stated)	0.067*	1	/	-1	5	4
SMILES	E coli growth-1	AddAB inh	phage Ecoli inh	E coli growth-2	Tat export inh	AI-2 QS modul
CO/N=C(/C(=O)N[C@@H]1C(=O)N2C(C(=O)O)=CCS[C@H]12)c1cnc(N)s1	/	100*	/	100*	/	46
CC[C@@]12C(=O)N(c3cccc(C)c3)C(=O)N1C(c1ccc(OC)cc1)C1C(=O)N(C(C)(C)C)C(=O)C12 (some centres not stated)	0.69	/	/	/	/	/
C/C(=N\Nc1ncnc2sc(C)c(C)c12)c1ccccn1	/	11	6	14*	20	-88*
CCn1c(C)nc2cc(C(=O)N/N=C/c3ccc(O)c(O)c3O)ccc21	/	/	21*	/	10	40
CC(C)CN1CCC(=O)N(C(CO)c2ccccc2)CC1 (configuration not stated)	0.68	/	/	/	/	/
CSc1ccc(/C=C/C(=O)c2ccc(O)cc2)cc1	0.59	3	2	3	2	-93*

Bioassay records deposited in PubChem BioAssay by several laboratories.
